High-throughput results (PubChem BioAssay)
Most compounds without a hit are left out; they make up all but 9.2% or so of the library.
NPC1 promoter act = NPC1 promoter activation; Huh7 NPC1 promoter luciferase reporter, 24 h; Potency, µM (top dose mostly 9.22 µM), for inactives: at the highest dose activation, hits mostly activators; 320,000 compounds, 2.4% hits; AID 485313; further: % of control where 0% means no effect; nearly all actives have a fitted effect of over 60% in size
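Luciferase expression driven by the NPC1 promoter was measured in stably transfected Huh7 cells after a 24 h compound incubation, using a luciferase reagent and a luminescence read.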
SMN2 splice up = enhancers of SMN2 splice variant expression; Potency, µM (series often up to 46.1 µM), for the others: at the top dose activity change, positive = activation, most hits filed as activators; AID 1458; 210,000 compounds, 2.8% hits; HEK293 SMN2-luciferase splicing reporter, luminescence, 30-36 h; further: % of control where 0% means no effect; nearly all actives have a fitted effect of over 55% in size
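HEK293 cells carry an SMN2 minigene-luciferase reporter in which exon 7 inclusion puts luciferase in frame. Cells were seeded at 2000 cells/well, attached for 10-12 hours, then exposed to compounds for 30-36 hours at 37C before ONE-Glo luminescence.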
Rab9 prom act = Rab9 promoter activation. 320,000 compounds, 2.8% hits. Potency, µM (series often up to 9.22 µM), inactives show top-dose activation, negative = inhibition, hits mostly activators. Huh7 Rab9 promoter-luciferase reporter, luminescence, 24 h; further: % of control where 0% means no effect; nearly all actives have a fitted effect of over 60% in size
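Cell-based reporter: Huh7 stable for Rab9 promoter-driven luciferase, plated in reduced-serum medium with 10% FBS at 1500 cells/well, compound-treated 24 h at 37 °C, luminescence read after 10 min reagent.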
ELG1 genotox = genotoxicity induction in ELG1-luciferase HEK293T cells. 330,000 compounds, 1.3% hits. HEK293T ELG1-luciferase reporter, luminescence, 16 h. Potency, µM (doses to about 46 µM), for the others: at the top dose activity change, positive = activation, hits mostly activators. AID 504466; further: % of control where 0% means no effect; nearly all actives have a fitted effect of over 60% in size
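HEK293T cells expressing luciferase-tagged ELG1 were treated with compound or DMSO for 16 hr at 37°C. Luciferase activity was then read after 30 min with ONE-Glo at room temperature; rising signal flags genetic stress.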
FLuc counter = inhibits or activates purified firefly luciferase, miR-21 counter-screen. P08659. purified FLuc, Km substrates, luminescence inhibition. Potency, µM (top dose mostly 57.5 µM), for the others: at the top dose activity change, negative = inhibition, actives largely listed as inhibitors. 360,000 compounds, 6.9% hits. AID 588342;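 further: plate controls were vehicle for no effect and reference inhibitor for full effect; nearly all actives have a fitted effect of over 55% in size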
Target sequence (P08659 whole entry, looked up): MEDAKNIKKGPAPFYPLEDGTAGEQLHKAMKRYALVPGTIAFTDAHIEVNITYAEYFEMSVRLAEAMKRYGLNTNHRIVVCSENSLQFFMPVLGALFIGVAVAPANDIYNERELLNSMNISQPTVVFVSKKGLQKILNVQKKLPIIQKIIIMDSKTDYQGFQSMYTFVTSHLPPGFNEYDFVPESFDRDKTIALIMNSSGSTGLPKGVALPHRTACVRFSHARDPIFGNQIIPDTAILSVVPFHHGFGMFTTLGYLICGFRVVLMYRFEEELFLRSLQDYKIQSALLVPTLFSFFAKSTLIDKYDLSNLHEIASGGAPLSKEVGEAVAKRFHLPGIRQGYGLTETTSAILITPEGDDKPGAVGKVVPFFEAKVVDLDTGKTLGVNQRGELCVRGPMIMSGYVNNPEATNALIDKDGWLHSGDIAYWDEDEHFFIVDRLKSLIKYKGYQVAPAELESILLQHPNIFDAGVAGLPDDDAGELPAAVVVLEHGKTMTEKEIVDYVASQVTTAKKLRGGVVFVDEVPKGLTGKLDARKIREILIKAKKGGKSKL
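Purified P. pyralis luciferase, 10 nM final, with Km-level 10 uM D-luciferin and 10 uM ATP in 50 mM Tris acetate pH 7.5, 10 mM Mg acetate, 0.01% Tween-20, 0.05% BSA; 6-point qHTS titration about 60 µM downward; luminescence read.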
ELG1 DNA repair = inhibitors of ELG1-dependent DNA repair in HEK293T cells; HEK293T ELG1-luciferase reporter, luminescence, 16 h; DNA damage induced by 5-fluorouridine; Potency, µM (highest dose often 46.1 µM), inactives show top-dose activity change, negative = inhibition, actives largely listed as inhibitors; 330,000 compounds, 2.3% hits; AID 504467; further: on the % scale 0 is the no-effect control and ±100 the full control effect; nearly all actives have a fitted effect of over 55% in size
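Cells (2,000 per well) received 5-fluorouridine plus test compound or DMSO and were incubated 16 hr at 37 °C, 5% CO2. Luciferase activity was read by luminescence 30 min after ONE-Glo addition; signal suppression marked inhibition of damage-induced ELG1 function.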
* = called active by the depositor; ? = inconclusive; . = no result shown; [ ] = another dose, or the depositor's remark. The call rests on the fitted dose curve; in most records, active means well fitted curve in the direction sought with a large enough effect; inconclusive means small, poorly fitted or top-dose-only effect, or another doubt; inactive means no such curve, though single readings can be large; an effect the other way counts as inactive or inconclusive. Potency means the concentration at half of the fitted maximal effect.

SMILES | NPC1 promoter act | SMN2 splice up | Rab9 prom act | ELG1 genotox | FLuc counter | ELG1 DNA repair
c1ccc(CSc2ncnc3c2cnn3-c2ccccc2)cc1 | ? | 22.4µM* | ? | ? | 12µM* | ?
COC(=O)c1c(N2C(=O)[C@H]3[C@@H](C2=O)[C@]2(C(=O)Nc4c(C)cccc42)N2CCC[C@@H]32)sc(C)c1C | -6.4% | 6.4% | 4.2% | 1.4% | -2.4% | 16.4µM*
COc1ccccc1NC(=O)COc1coc(CN2CCN(c3ccccc3)CC2)cc1=O | 2.8% | . | -3.7% | 2.6% | 1.5% | -11.4%
COc1cccc(NC(=O)Nc2ccc3c(c2)CCC3)c1 | 2.24µM* | . | 1.58µM* | 11.5% | 4.26µM* | ?
COc1cc(NC(=O)c2cccs2)cc(OC)c1 | 24.1% | 14.7% | ? | 10.0% | ? | ?
Cc1cc(C)cc(C(=O)NN2CCN(C)CC2)c1 | -3.3% | 8.1% | -3.7% | -2.1% | 1.3% | -1.3%
O=c1cc(-c2ccc(O)cc2)oc2cc(O)cc(O)c12 | ? | 22.4µM* | 19.7%[46.1 µM] | . | . | .
Cc1ccc(-n2c(=O)[nH]c3cc(C(=O)NCc4ccccc4)ccc3c2=O)cc1 | . | 1.7% | . | . | -3.1% | .
COCCNC(=O)c1ccc(NS(=O)(=O)c2ccc3[nH]c(=O)[nH]c3c2)cc1 | -0.7% | . | 6.9% | -0.1% | 1.9% | 11.0%
C=CCNc1ncnc2c1cnn2-c1ccc(Cl)cc1 | 0.891µM* | 2.82µM* | 1.12µM* | 1.84µM* | 0.849µM* | ?
O=C(Nc1ccc(S(=O)(=O)N2CCc3ccccc32)cc1)c1ccc2c(c1)OCO2 | 6.0% | -30.6% | -11.0% | 23.1µM* | -13.2% | ?
COc1ccccc1Nc1nnc(SCC(=O)N2CCCC2)s1 | 28.1% | 18.0% | 27.4% | ? | ? | ?
Cc1ccc(-c2cn3nc(N4CCCC(C(=O)Nc5ccc(F)cc5)C4)sc3n2)cc1 (configuration not stated) | . | . | . | . | 12µM* | .
CC(Oc1ccc(Cl)cc1Cl)C(=O)Nc1ncccn1 (configuration not stated) | 6.3% | 2.6% | 4.7% | 8.9% | ? | ?
Oc1ccc(-c2nccc(-c3cccs3)n2)cc1 | ? | ? | 21.9% | ? | 8.49µM* | ?
CN1C2CCC1/C(=C\c1ccc(F)cc1)C(=O)/C2=C/c1ccc(F)cc1 | 4.5% | -38.8% | -4.0% | -0.4% | -0.7% | 18.4µM*
Cc1ccc(N=Nc2c(O)ccc3cc(S(=O)(=O)O)ccc23)cc1 | . | -5.5%[9.22 µM] | . | . | . | .
COc1ccc(NC(=O)c2cccc3c2C(=O)c2ccc(-c4cnc(OC)nc4)cc2S3(=O)=O)cc1 | 0.5% | . | -4.4% | 0.6% | -4.7% | 5.1%
O=c1c2ccccc2nnn1COc1ccc(Cl)cc1Br | ? | ? | 3.16µM* | ? | 23.9µM* | ?
COc1ccc(-c2csc(Nc3ccc(C)cn3)n2)cc1 | -4.7% | . | -4.1% | 2.5% | -4.6% | 4.0%
C/C(=N\Nc1nnc2c3ccccc3n(C)c2n1)c1ccc(C)o1 | 3.2% | -24.2% | 9.0% | -7.3% | 16.9µM* | 16.4µM*
Cn1c(=O)c(-c2ccc(Cl)cc2)nc2cnc(Oc3ccccc3)nc21 | . | -5.2% | . | . | . | .
Cc1ccc(S(=O)(=O)NCC(=O)OCC(=O)N2CCN(C(=O)c3ccco3)CC2)cc1C | -0.6% | . | 1.3% | 4.5% | 5.1% | 11.4%
CCCc1cc2c(n1Cc1cc(F)cc(F)c1)C(C)C1CN(C(=O)c3ccccc3)C(C)(C(=O)OC)C21 (configuration not stated) | . | -8.7% | . | . | . | .
O=C(CCOc1ccccc1F)N1CCN(c2ccccc2O)CC1 | ? | 6.1% | ? | 8.2% | ? | ?
Nc1nccnc1C(=O)N/N=C/c1ccco1 | 27.0% | . | ? | 14.0% | 13.5µM* | ?
